This is a sample that favours compounds with a hit; in the whole collection about 21% have one here.
Pf growth 48h = inhibits P. falciparum growth in the first generation, 48 h; P. falciparum luciferase growth in erythrocytes, 48 h; Potency, µM (doses to about 28.7 µM), for inactives: at the highest dose activity change, negative = inhibition, actives largely listed as inhibitors; 310,000 tested, 5.9% active; note: potency is the fitted concentration of half-maximal effect; % is set by controls: 0 for no effect and ±100 for the full control effect
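A one-generation exposure of luciferase-tagged malaria parasites in RPMI 1640/Albumax erythrocyte culture, 37 C and 5% CO2. Inhibition is inferred from decreased luminescence after adding detection reagent.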
Shiga inhibitor = inhibitors of Shiga toxin in Vero cells. Vero cells, Shiga toxin protein synthesis inhibition reporter. inhibition, % at 38.7 µM. 290,000 tested, 9.2% active; in the data active = inhibition mostly above about 28%, no sharp cut-off; inactive = mostly below about 43%; note: 0% is about no effect
Pf growth 96h = P. falciparum growth inhibition at 96 hour, primary screen for plastid delayed-death inhibitors; Potency, µM (series often up to 28.7 µM), for inactives: at the highest dose activity change, negative = inhibition, most hits filed as inhibitors; AID 504834; P. falciparum luciferase reporter growth, 96 h; 320,000 tested, 6.9% active; note: potency is the fitted concentration of half-maximal effect; % is set by controls: 0 for no effect and ±100 for the full control effect
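Readout is luminescence from an integrated firefly luciferase in P. falciparum. Red cells, 2% hematocrit and 0.05% parasitemia final, were cultured with compound through two parasite generations (96 hours) at 37 C, 5% CO2.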
CHX counter = affects cycloheximide protein synthesis inhibition readout, counter-screen; cell reporter, cycloheximide protein synthesis inhibition counterscreen; max response, %; 300,000 tested, 12% active; AID 2314; in the data active = max response mostly above about 13%, no sharp cut-off; inactive = mostly below about 14%; note: read at 38.3 µM for the half of the compounds with a filed dose; 0% is about no effect
Starred values were filed as active, the others as inactive; ? = inconclusive; . = not tested or not shown; [ ] = dose if it differs, or a comment. Unless noted, calls come from the whole dose curve; as a rule, active = well fitted inhibition curve with a large enough effect; inconclusive = small, poorly fitted or top-dose-only effect, or another doubt; inactive = no such curve, though single readings can be large or run the other way.

SMILES	Pf growth 48h	Shiga inhibitor	Pf growth 96h	CHX counter
Cc1cc(C)n2nc(-c3cnn(C)c3C(F)(F)F)cc2n1	?	22.0	?	13.6
O=C(Nc1ccc(-c2nc3ncccc3o2)cc1)c1ccco1	56.2%	65.7*	.	27.3*
CC(=O)c1ccc(NC(=O)c2cccc(NC(=O)c3ccccc3)c2)cc1	-19.8%	.	?	23.2*
O=C(Cc1c[nH]c2ccccc12)NCc1ccco1	-12.7%	-12.5	21.5%	1.7
CCOc1ccc(CCNC(=O)c2ccc(CS(=O)Cc3ccccc3Cl)o2)cc1 (stereo not drawn)	-2.2%	35.4	-16.9%	15.6*
O=C1NC(=Nc2ccc(Cl)cc2)SC1Cc1cc(Cl)ccc1Cl (stereo not drawn)	-11.9%	23.3	?	0.3
C/C(N)=C(/C#N)C(=O)COC(=O)Cc1coc2ccc3ccccc3c12	-18.5%	-7.6	-17.4%	-1.3
O=C(Nc1ccc2c(c1)OCO2)N1CCN(c2cccc(C(F)(F)F)c2)CC1	2.1%	26.7*	.	11.6*
CCCn1nc(C(=O)NNC(=O)Cc2ccc(S(=O)(=O)N3CCOCC3)s2)c2ccccc2c1=O	11.7µM*	.	?	.
C=CCOC(=O)c1sc(NC(=O)c2ccc(OC)cc2)nc1C	10.4%	36.9	40.0%	15.7*
Cc1ccc(-c2nnn(CC(=O)N(c3ccccc3)C(C(=O)NC3CCCC3)c3ccncc3)n2)o1 (stereo not drawn)	12.3%	19.2	-15.7%	-3.0
O=C(Nc1nc(-c2cccs2)c(-c2cccs2)s1)C1CCCC1	-23.7%	-9.1	?	9.1
COn1c(-c2ccc(Cl)cc2)nc2ccc(Cl)cc21	40.9%	68.9*	170.5%	26.5*
COc1ccccc1/C(C)=N/Oc1cc(N)cc([N+](=O)[O-])c1	33.0%	.	56.8%	.
O=C(CCN1CCCCO1)N1CCCC(Nc2cccc(F)c2)C1 (stereo not drawn)	37.6%	2.7	?	-3.4
CC(=O)c1cccc(NC(=O)c2cc(-c3ccco3)nc3ccccc23)c1	-26.0%	33.0*	1.0%	13.3
CCOc1ccc(-c2nnn(CC#N)n2)cc1OC	-12.6%	-5.8	?	-3.2
CCOC(=O)c1cc(C)sc1NC(=O)CSC1=NCCS1	?	-20.6	9.28µM*	-5.5
COc1ccc(C(O)Cn2cc([N+](=O)[O-])nc2C)cc1 (stereo not drawn)	31.6%	-5.0	53.6%	-2.0
Cc1cc(C)c2nc(N(CCCN(C)C)C(=O)c3ccc4c(c3)CCCC4)sc2c1	7.38µM*	.	?	.
COc1ccc(-n2c(C)cc(C(=O)CN3CCCCC3)c2C)cc1	?	-2.6	?	16.6
COc1ccc(C(C)=O)cc1CSc1nnc(-c2ccccc2O)n1-c1ccccc1	?	6.2	138.5%	5.6
COc1ccc(C(O)(C(C)C)C(CN2CCOCC2)c2ccc(Cl)cc2)cc1 (stereo not drawn)	8.28µM*	26.2	0.0%	-1.4
FC(F)(F)c1cccc(-c2noc(CN3CCOCC3)n2)c1	11.6%	8.4	33.9%	14.7
CCN(CC)c1ccc(/C=C(\C#N)c2nc(-c3cccs3)c(NC(C)=O)s2)cc1	13.1µM*	-10.4	7.38µM*	0.3
SMILES	Pf growth 48h	Shiga inhibitor	Pf growth 96h	CHX counter
CC(C)(C)OC(=O)N1CCCC1C(=O)NC1COC2CC(n3cc(F)c(=O)[nH]c3=O)OC12 (stereo not drawn)	.	-2.7	.	3.7
Cc1nnsc1C(=O)N/N=C/c1ccc2ccccc2c1O	2.62µM*	20.1	3.29µM*	0.3
CCN1CCN(CCNC(=O)c2ccc3c(c2)N(Cc2ccc(F)cc2)C(=O)c2ccccc2S3=O)CC1 (stereo not drawn)	10.4µM*	-2.6	10.5%	-2.0
O=C(Cc1cccs1)NCc1ccccc1F	77.7%	52.4*	.	18.3*
Cc1ccnc(NC(=O)CCC(=O)N(CC(=O)NCCc2ccccc2)c2ccc(F)cc2)c1	-11.8%	-7.6	-12.8%	-1.8
CCN(CC)c1ccc(/C=N/NC(=S)NCc2ccccc2)cc1	13.1µM*	-9.1	9.28µM*	-5.3
CC(C)Nc1nnc(SC(C)C(=O)Nc2ccc(Cl)cn2)s1 (stereo not drawn)	0.0%	14.2	-23.0%	-4.0
O=S(=O)(NCc1ccccn1)c1ccc2c(c1)OCCO2	8.9%	-8.0	123.8%	-0.9
CC(=O)CN1Cc2ccccc2/C1=N\C(=O)Nc1ccccc1	19.8%	11.3	?	16.1*
c1ccc2c(c1)CC1CNCc3cccc(c31)S2 (stereo not drawn)	?	-4.3	10.4µM*	-0.6
COc1cc(OC)c(S(=O)(=O)NC(C)C)cc1C(=O)O	-0.7%	8.6	32.1%	-1.4
CC(NCc1ccccc1O)C12CC3CC(CC(C3)C1)C2 (stereo not drawn)	0.0657µM*	0.7	0.104µM*	-3.0
O=C(CN1CCN(S(=O)(=O)c2ccccc2)CC1)Nc1ccccc1Cl	13.7%	-7.1	-5.3%	-3.1
NC(=O)c1ccc(NC(=O)c2ccc3c(c2)OCO3)cc1	.	111.5	128.1%	36.6*
O=CNc1ccccc1	2.0%	.	30.0%	.
O=C(Nc1ccccc1C(=O)NCCCN1CCOCC1)c1ccc(F)cc1	13.1%	-8.4	11.0%	1.4

High-throughput results from PubChem.
